Experimental data: the supplement of paper PMC8728848
About 410 targets per protein were measured; listed, in parts, are those with the strongest signals and a random draw of the rest.

How the values were obtained:
Experiment in all cases: glycan array binding signal (z-score within array); higher = stronger binding
Conditions in all cases: glycan notation: IUPAC condensed, linker removed
[1] = molecular target: Gal6S(b1-3)GlcNAc6S
In short: (§1)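 The binding signal is a Z-score computed within each array. Data were drawn from 3228 arrays in the Consortium for Functional Glycomics database, restricted to those with a known protein sequence. Scores were averaged over arrays of the same protein sequence at different concentrations or buffers, and over linkers, and negative values can be taken as non-binding.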

[2] = molecular target: GalNAc(a1-3)GalNAc(b1-3)Gal(a1-4)Gal(b1-4)GlcNAc
In short: as §1

[3] = molecular target: Glc(a1-6)Glc(a1-6)Glc(a1-6)Glc
In short: as §1

[4] = molecular target: GlcNAc(b1-2)Man(a1-3)[GlcNAc(b1-4)][GlcNAc(b1-2)Man(a1-6)]Man(b1-4)GlcNAc(b1-4)GlcNAc
In short: as §1

[5] = molecular target: GlcNAc(b1-2)Man(a1-3)[GlcNAc(b1-4)][GlcNAc(b1-2)Man(a1-6)]Man(b1-4)GlcNAc(b1-4)[Fuc(a1-6)]GlcNAc
In short: as §1

[6] = molecular target: GlcNAc(b1-2)[GlcNAc(b1-4)]Man(a1-3)[GlcNAc(b1-4)][GlcNAc(b1-2)[GlcNAc(b1-6)]Man(a1-6)]Man(b1-4)GlcNAc(b1-4)GlcNAc
In short: as §1

[7] = molecular target: GlcNAc(b1-3)Gal(b1-3)GalNAc
In short: as §1

[8] = molecular target: GlcNAc(b1-3)Gal(b1-4)GlcNAc
In short: as §1

[9] = molecular target: GlcNAc(b1-3)Gal(b1-4)GlcNAc(b1-3)Gal(b1-4)GlcNAc(b1-2)[GlcNAc(b1-3)Gal(b1-4)GlcNAc(b1-3)Gal(b1-4)GlcNAc(b1-6)]Man(a1-6)[GlcNAc(b1-3)Gal(b1-4)GlcNAc(b1-3)Gal(b1-4)GlcNAc(b1-2)Man(a1-3)]Man(b1-4)GlcNAc(b1-4)[Fuc(a1-6)]GlcNAc
In short: as §1

[10] = molecular target: GlcNAc(b1-3)Gal(b1-4)GlcNAc(b1-3)Gal(b1-4)GlcNAc(b1-3)Gal(b1-4)GlcNAc(b1-2)[GlcNAc(b1-3)Gal(b1-4)GlcNAc(b1-3)Gal(b1-4)GlcNAc(b1-3)Gal(b1-4)GlcNAc(b1-6)]Man(a1-6)[GlcNAc(b1-3)Gal(b1-4)GlcNAc(b1-3)Gal(b1-4)GlcNAc(b1-3)Gal(b1-4)GlcNAc(b1-2)Man(a1-3)]Man(b1-4)GlcNAc(b1-4)[Fuc(a1-6)]GlcNAc
In short: as §1

[11] = molecular target: GlcNAc(b1-3)Gal(b1-4)GlcNAc(b1-3)Gal(b1-4)GlcNAc(b1-3)Gal(b1-4)GlcNAc(b1-3)Gal(b1-4)GlcNAc(b1-2)Man(a1-3)[GlcNAc(b1-3)Gal(b1-4)GlcNAc(b1-3)Gal(b1-4)GlcNAc(b1-3)Gal(b1-4)GlcNAc(b1-3)Gal(b1-4)GlcNAc(b1-2)Man(a1-6)]Man(b1-4)GlcNAc(b1-4)GlcNAc
In short: as §1

[12] = molecular target: GlcNAc(b1-3)Gal(b1-4)GlcNAc(b1-3)Gal(b1-4)GlcNAc(b1-3)Gal(b1-4)GlcNAc(b1-3)Gal(b1-4)GlcNAc(b1-2)[GlcNAc(b1-3)Gal(b1-4)GlcNAc(b1-3)Gal(b1-4)GlcNAc(b1-3)Gal(b1-4)GlcNAc(b1-3)Gal(b1-4)GlcNAc(b1-6)]Man(a1-6)[GlcNAc(b1-3)Gal(b1-4)GlcNAc(b1-3)Gal(b1-4)GlcNAc(b1-3)Gal(b1-4)GlcNAc(b1-3)Gal(b1-4)GlcNAc(b1-2)Man(a1-3)]Man(b1-4)GlcNAc(b1-4)[Fuc(a1-6)]GlcNAc
In short: as §1

[13] = molecular target: GlcNAc(b1-3)[GlcNAc(b1-6)]GalNAc
In short: as §1

[14] = molecular target: Man(a1-2)Man(a1-2)Man(a1-6)[Man(a1-3)]Man
In short: as §1

[15] = molecular target: Man(a1-2)Man(a1-3)[Man(a1-2)Man(a1-6)]Man(a1-6)[Man(a1-2)Man(a1-2)Man(a1-3)]Man
In short: as §1

[16] = molecular target: Man(a1-3)[Man(a1-6)]Man(b1-4)GlcNAc(b1-4)GlcNAc
In short: as §1

[17] = molecular target: Neu5Ac(a2-3)Gal(b1-3)GlcNAc(b1-2)[Neu5Ac(a2-3)Gal(b1-3)GlcNAc(b1-4)]Man(a1-6)[Neu5Ac(a2-3)Gal(b1-3)GlcNAc(b1-2)Man(a1-3)]Man(b1-4)GlcNAc(b1-4)GlcNAc
In short: as §1

[18] = molecular target: Neu5Ac(a2-3)Gal(b1-4)[Fuc(a1-3)]GlcNAc
In short: as §1

[19] = molecular target: Neu5Ac(a2-3)GalNAc(b1-4)GlcNAc
In short: as §1

[20] = molecular target: Neu5Ac(a2-3)[GalNAc(b1-4)]Gal(b1-4)GlcNAc
In short: as §1

[21] = molecular target: Neu5Ac(a2-6)Gal(b1-3)GlcNAc(b1-3)[Gal(b1-4)GlcNAc(b1-6)]Gal(b1-4)Glc
In short: as §1

[22] = molecular target: Neu5Ac(a2-6)Gal(b1-4)GlcNAc
In short: as §1

[23] = molecular target: Neu5Ac(a2-6)Gal(b1-4)GlcNAc(b1-2)Man(a1-3)[Man(a1-6)]Man(b1-4)GlcNAc(b1-4)GlcNAc
In short: as §1

[24] = molecular target: Neu5Ac(a2-6)Gal(b1-4)GlcNAc(b1-3)Gal(b1-4)GlcNAc(b1-3)Gal(b1-4)GlcNAc(b1-2)Man(a1-3)[Neu5Ac(a2-6)Gal(b1-4)GlcNAc(b1-3)Gal(b1-4)GlcNAc(b1-3)Gal(b1-4)GlcNAc(b1-2)Man(a1-6)]GalNAc
In short: as §1

[25] = molecular target: Neu5Ac(a2-6)Gal(b1-4)GlcNAc(b1-6)[Gal(b1-3)GlcNAc(b1-3)]Gal(b1-4)Glc
In short: as §1

[26] = molecular target: Neu5Ac(a2-6)GalNAc(b1-4)GlcNAc6S
In short: as §1

[27] = molecular target: Neu5Ac(b2-6)GalNAc
In short: as §1

[28] = molecular target: Neu5Gc(a2-3)Gal(b1-4)GlcNAc
In short: as §1

B1: LlpA (Burkholderia cenocepacia) (protein)
chain: MGSSHHHHHHSSGLVPRGSHKILGSNETLSAGNVVYSDNGQYHLAMQTDGNLVVYGPTGAVWQSQTSGSGGNRAVMQGDGNLVIYRADNTAAWSSKTAHPGAFLAVQDDGNVVIYWPRPAWASNTSDPATQQSAESKYLASGSTMSAGQTVTVAQYMLVFQADGNLVLYKNGGNPIWSTGTQGKGATYAVMQSDGNFVIYAGSTALWSTKTNGANGAQLVLQSDGNLVIYAPTAAWSTKFGLVTAPTSTSTSNNGPGSGICVGVCPPHPLNGNPFSPVGVGTTGLGFPTPGYPGAAF
glycan array binding signal (z-score) [1]: -0.227
glycan array binding signal (z-score) [2]: -0.419
glycan array binding signal (z-score) [3]: 0.011
glycan array binding signal (z-score) [4]: 0.686
glycan array binding signal (z-score) [5]: -0.623
glycan array binding signal (z-score) [6]: -0.839
glycan array binding signal (z-score) [7]: 0.088
glycan array binding signal (z-score) [8]: -0.175
glycan array binding signal (z-score) [9]: 1.97
glycan array binding signal (z-score) [10]: 2.12
glycan array binding signal (z-score) [11]: 1.56
glycan array binding signal (z-score) [12]: 1.97
glycan array binding signal (z-score) [13]: 0.522
glycan array binding signal (z-score) [14]: -0.239
glycan array binding signal (z-score) [15]: 0.07
glycan array binding signal (z-score) [16]: -0.516
glycan array binding signal (z-score) [17]: 0.118
glycan array binding signal (z-score) [18]: -0.785
glycan array binding signal (z-score) [19]: -0.208
glycan array binding signal (z-score) [20]: -0.447
glycan array binding signal (z-score) [21]: -0.697
glycan array binding signal (z-score) [22]: -0.538
glycan array binding signal (z-score) [23]: 0.308
glycan array binding signal (z-score) [24]: 1.99
glycan array binding signal (z-score) [25]: 0.132
glycan array binding signal (z-score) [26]: 0.676
glycan array binding signal (z-score) [27]: -0.883
glycan array binding signal (z-score) [28]: -0.079
